Experimental data reported in PubChem BioAssay (NCATS).
Unmarked numbers belong to inactive results. Results filed as inconclusive are left out. Activity calls are given as the source filed them. Unless noted, calls follow the shape of the dose curve; as a rule, active = well fitted curve in either direction with a large enough effect (not every such curve was filed as active); inconclusive = small, poorly fitted or top-dose-only effect, or another doubt; inactive = flat fitted curve, though single readings scatter.

Tests used:
[1] = AP1 Signaling Pathway (AID 357); details: ME-180 AP-1-bla reporter, EGF-induced, beta-lactamase ratio, 5 h; at 7.69 µM (top of the series) unless noted;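 also: ME-180 reporter cells stimulated with EGF at its EC50 level; % is scaled to controls: 0 for no effect and ±100 for the full control effect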
Summary of the method: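 Cells are seeded overnight, exposed to compound titrations and an EC50 level of EGF for 5 hours at 37 °C, then loaded with CCF4 dye for 2.5 hours. Beta-lactamase activity under the AP-1 element is read as a blue/green ratio.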

[2] = target: Cytochrome P450 1A2 (Homo sapiens) (UniProt P05177); experiment: p450-cyp1a2 (AID 410; calls by dose curve; also: potency is read from the fitted curve at half-maximal effect;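 as to activity change, negative = inhibition: -100% = full effect of reference inhibitor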)
Chain of Cytochrome P450 1A2 (Homo sapiens) (P05177 whole entry, looked up): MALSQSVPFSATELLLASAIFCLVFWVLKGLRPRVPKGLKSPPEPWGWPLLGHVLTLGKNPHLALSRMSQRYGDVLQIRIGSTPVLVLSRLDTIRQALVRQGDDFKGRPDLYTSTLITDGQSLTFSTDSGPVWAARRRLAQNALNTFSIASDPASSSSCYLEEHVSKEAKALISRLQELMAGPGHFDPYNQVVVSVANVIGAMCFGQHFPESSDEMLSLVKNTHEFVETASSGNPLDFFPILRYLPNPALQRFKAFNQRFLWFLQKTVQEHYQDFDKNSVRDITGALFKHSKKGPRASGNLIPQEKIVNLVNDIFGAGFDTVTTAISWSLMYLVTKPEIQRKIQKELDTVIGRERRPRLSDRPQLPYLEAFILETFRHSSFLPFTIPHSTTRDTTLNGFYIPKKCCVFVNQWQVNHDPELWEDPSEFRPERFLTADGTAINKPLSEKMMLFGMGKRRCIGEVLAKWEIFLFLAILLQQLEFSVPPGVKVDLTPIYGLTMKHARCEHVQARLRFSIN
Summary of the method: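 20nM CYP1A2 with 100uM Luciferin-ME (at Km) in 100mM KPO4; compound preincubated 10 min, NADPH regeneration added, 60 min at room temperature. Luciferin quantified by luminescence after detection reagent; normalized to 57 uM furafylline.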

[3] = NFAT Signaling Pathway (AID 444); details: Jurkat NFAT-bla M1, carbachol, beta-lactamase ratio, 5 h; at 7.69 µM (top of the series) unless noted;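 also: carbachol stimulus at about its EC50 of 1 µM final; % is scaled to controls: 0 for no effect and ±100 for the full control effect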
Summary of the method: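 Jurkat cells with NFAT-driven β-lactamase reporter and co-expressed M1 receptor, stimulated with carbachol (final 1 uM, ~EC50), compound titration, 5 h at 37 °C. CCF4 loaded 1 h at RT; 460/530 nm ratio gave %activity and AC50.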

[4] = Stat Signaling Pathway (AID 446); details: ME-180 SIE beta-lactamase reporter, IL-6 stimulated, 5 h; at 7.69 µM (top of the series) unless noted;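 also: ME-180 cervical cancer cells given 40 pM IL-6 alongside compound; SIE-controlled beta-lactamase reporter measured as 460/530 nm FRET emission ratio; % is scaled to controls: 0 for no effect and ±100 for the full control effect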
Summary of the method: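 Reporter line: ME-180 cervical carcinoma, SIE-beta-lactamase. Treatment: compound with 40 pM IL-6, 5 hrs, 37 C, in low-serum OPTI-MEM with 10 mM HEPES pH 7.3. Detection: 460/530 nm fluorescence.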

[5] = target: Glucocorticoid receptor (Homo sapiens) (UniProt P04150); experiment: GR-GFP Redistribution (AID 450;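 active = compounds whose dose series gives a full or clear partial fitted curve of increased nuclear translocation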; also: potency is read from the fitted curve at half-maximal effect); details: U2OS GR-GFP nuclear translocation, laser cytometry, 2 h
Chain of Glucocorticoid receptor (Homo sapiens) (P04150 whole entry, looked up, the tested form may be a part): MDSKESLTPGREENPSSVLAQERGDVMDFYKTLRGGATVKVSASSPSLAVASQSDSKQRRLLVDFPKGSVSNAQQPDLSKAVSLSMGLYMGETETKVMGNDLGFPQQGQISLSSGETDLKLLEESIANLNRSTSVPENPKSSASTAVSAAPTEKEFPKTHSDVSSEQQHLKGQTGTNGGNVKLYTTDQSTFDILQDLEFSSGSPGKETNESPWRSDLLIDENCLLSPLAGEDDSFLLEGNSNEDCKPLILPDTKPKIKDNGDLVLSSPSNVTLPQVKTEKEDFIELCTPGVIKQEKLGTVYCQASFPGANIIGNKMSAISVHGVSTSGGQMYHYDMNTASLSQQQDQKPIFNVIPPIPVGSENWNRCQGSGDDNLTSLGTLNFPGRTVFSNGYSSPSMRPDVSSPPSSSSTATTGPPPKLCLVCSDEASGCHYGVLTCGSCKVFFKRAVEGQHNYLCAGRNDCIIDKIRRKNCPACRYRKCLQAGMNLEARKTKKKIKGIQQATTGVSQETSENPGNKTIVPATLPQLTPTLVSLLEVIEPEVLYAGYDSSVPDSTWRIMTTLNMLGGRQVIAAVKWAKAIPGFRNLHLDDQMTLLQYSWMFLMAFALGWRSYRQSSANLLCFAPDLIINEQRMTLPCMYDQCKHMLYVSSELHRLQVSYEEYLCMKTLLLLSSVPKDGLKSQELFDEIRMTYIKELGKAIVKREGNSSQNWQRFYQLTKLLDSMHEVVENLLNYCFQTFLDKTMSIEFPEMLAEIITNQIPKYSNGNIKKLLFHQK

[6] = target: Glucocorticoid receptor (Homo sapiens) (UniProt P04150); experiment: GR-EFC Redistribution (AID 451; calls by dose curve; also: potency is read from the fitted curve at half-maximal effect); details: CHO-K1 GR-EFC translocation, beta-gal luminescence, 2 h
Summary of the method: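 CHO-K1 cells expressing nuclear EA and GR-ED fragments of b-gal; compounds titrated up to 46 uM final, 2 h at 37 C. GR nuclear translocation read as complemented b-gal luminescence after 1 h RT detection.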

[7] = target: Mitogen-activated protein kinase 10 (Mus musculus) (UniProt Q61831); experiment: JNK3 AlphaScreen Assay (AID 530);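 also: kinase came from lysate of stimulated human HepG2 cells; signal reports phosphorylation of biotinylated GST-cJun 1-79 at Ser73 with 10 µM ATP; % is scaled to controls: 0 for no effect and ±100 for the full control effect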
Summary of the method: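 Pre-activated (IL-1β/TNFα) JNK3 in HepG2 lysates phosphorylates biotin-GST-cJun(1-79), 10 uM ATP; anti-phospho-cJun(Ser73) AlphaScreen read at room temperature, pH 7.6 Tris buffer. Compounds pre-incubated 15 min as titrations.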

[8] = target: 3',5'-cyclic-AMP phosphodiesterase 4B (Homo sapiens) (UniProt Q07343); experiment: qHTS Assay for Inhibitors of PDE-IV (AID 607; active = well fitted activation curve with a large enough effect in the main read-out, with a control signal flat, not every such curve was filed as active; also: % of control where 0% means no effect)
Chain of 3',5'-cyclic-AMP phosphodiesterase 4B (Homo sapiens) (Q07343 whole entry, looked up): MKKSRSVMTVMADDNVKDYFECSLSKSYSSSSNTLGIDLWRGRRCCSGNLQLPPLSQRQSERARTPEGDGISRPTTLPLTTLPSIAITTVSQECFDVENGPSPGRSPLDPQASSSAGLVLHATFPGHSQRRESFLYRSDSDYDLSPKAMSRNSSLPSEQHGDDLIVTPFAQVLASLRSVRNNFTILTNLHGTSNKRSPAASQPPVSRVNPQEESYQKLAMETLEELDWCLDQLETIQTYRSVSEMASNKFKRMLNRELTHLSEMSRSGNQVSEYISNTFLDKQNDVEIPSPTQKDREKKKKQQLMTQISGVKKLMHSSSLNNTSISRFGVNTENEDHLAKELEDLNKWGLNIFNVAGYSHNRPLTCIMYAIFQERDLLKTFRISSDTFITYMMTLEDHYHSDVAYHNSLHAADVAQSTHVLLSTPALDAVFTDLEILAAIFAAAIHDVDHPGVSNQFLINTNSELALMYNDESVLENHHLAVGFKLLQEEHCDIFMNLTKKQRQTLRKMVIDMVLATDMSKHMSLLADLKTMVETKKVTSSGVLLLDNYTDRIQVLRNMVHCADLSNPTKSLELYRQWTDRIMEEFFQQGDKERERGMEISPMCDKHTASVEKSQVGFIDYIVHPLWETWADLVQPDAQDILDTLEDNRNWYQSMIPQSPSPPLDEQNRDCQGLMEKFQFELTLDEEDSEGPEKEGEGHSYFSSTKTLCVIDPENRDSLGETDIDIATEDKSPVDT
Summary of the method: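 Cell-based read-out of cAMP via a modified cyclic nucleotide-gated channel and membrane potential dye (535/590 nm) in HEK293 cells expressing PDE4 endogenously. Compounds tested up to 22.9 uM final; 100 uM RO 20-1724 reference.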

[9] = target: Cytochrome P450 3A4 (Homo sapiens) (UniProt P08684); experiment: qHTS Assay for Activators of Cytochrome P450 3A4 (AID 885; active = well fitted curve in the direction sought with a large enough effect; an effect the other way counts as inactive or inconclusive; also: nearly all actives have a fitted effect of over 65% in size)
Chain of Cytochrome P450 3A4 (Homo sapiens) (P08684 whole entry, looked up): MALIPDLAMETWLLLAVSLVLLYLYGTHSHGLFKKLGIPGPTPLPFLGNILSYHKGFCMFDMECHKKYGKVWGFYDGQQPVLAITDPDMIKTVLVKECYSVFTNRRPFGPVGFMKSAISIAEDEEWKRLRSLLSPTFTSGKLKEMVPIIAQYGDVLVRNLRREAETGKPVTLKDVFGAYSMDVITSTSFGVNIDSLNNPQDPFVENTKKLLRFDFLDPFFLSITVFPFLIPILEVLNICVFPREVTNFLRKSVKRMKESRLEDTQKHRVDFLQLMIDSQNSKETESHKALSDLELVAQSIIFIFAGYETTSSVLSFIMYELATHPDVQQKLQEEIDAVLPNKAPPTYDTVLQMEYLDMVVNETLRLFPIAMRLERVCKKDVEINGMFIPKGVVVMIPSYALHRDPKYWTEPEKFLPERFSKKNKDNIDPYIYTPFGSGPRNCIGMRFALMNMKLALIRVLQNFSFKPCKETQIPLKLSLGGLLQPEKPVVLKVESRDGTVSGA
Summary of the method: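 Signal was normalized against complete inhibition by 57 uM ketoconazole. The reaction used 20nM CYP3A4 with 25uM Luciferin-PPXE, 10-min compound preincubation and a 60-min NADPH-supported step at RT.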

[10] = target: Cytochrome P450 2D6 (Homo sapiens) (UniProt P10635); experiment: qHTS Assay for Inhibitors and Substrates of Cytochrome P450 2D6 (AID 891; active = well fitted curve in the direction sought with a large enough effect; an effect the other way counts as inactive or inconclusive; also: nearly all actives have a fitted effect of over 60% in size; also: potency is read from the fitted curve at half-maximal effect)
Chain of Cytochrome P450 2D6 (Homo sapiens) (P10635 whole entry, looked up): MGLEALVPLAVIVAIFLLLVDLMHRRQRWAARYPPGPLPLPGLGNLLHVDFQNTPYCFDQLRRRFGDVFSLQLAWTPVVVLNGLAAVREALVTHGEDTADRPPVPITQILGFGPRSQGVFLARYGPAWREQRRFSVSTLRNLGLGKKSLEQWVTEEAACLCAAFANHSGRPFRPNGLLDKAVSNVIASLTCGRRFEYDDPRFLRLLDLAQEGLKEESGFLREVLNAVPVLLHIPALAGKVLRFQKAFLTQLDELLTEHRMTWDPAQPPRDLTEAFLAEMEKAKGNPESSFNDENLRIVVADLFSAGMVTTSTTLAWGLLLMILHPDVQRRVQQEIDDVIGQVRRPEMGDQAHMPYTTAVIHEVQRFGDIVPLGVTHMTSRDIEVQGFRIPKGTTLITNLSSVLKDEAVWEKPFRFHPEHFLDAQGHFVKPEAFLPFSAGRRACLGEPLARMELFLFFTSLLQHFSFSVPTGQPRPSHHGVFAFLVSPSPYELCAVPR
Summary of the method: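 Human CYP2D6 (5 nM) with 30 uM Luciferin-ME EGE (at Km) in 100 mM KPO4, compound preincubated 10 min, then NADPH regeneration system for 60 min at room temperature. Luciferin read by luminescence; normalized to 1.43 uM quinidine.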

[11] = target: Cytochrome P450 2C19 (Homo sapiens) (UniProt P33261); experiment: qHTS Assay for Inhibitors and Substrates of Cytochrome P450 2C19 (AID 899; active = well fitted curve in the direction sought with a large enough effect; an effect the other way counts as inactive or inconclusive; also: nearly all actives have a fitted effect of over 60% in size; also: potency is read from the fitted curve at half-maximal effect)
Summary of the method: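 Signal comes from luciferase acting on luciferin released by CYP2C19-mediated hydroxylation of Luciferin-H EGE, 10uM (KM). Assay mix: 5nM enzyme, 50mM KPO4; 60 min at 37C with NADPH regeneration. Data normalized against 57uM ketoconazole.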

[12] = target: Guanine nucleotide-binding protein G(i) subunit alpha-1 (Homo sapiens) (UniProt P63096); experiment: qHTS Assay for Inhibitors of RGS12 GoLoco Motif Activity (Green Fluorophore) (AID 879; active = well fitted curve in the direction sought with a large enough effect; an effect the other way counts as inactive or inconclusive;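 also: 0% = labeled peptide with Gαi1 and full inhibition = labeled peptide alone without protein; negative values mean loss of peptide binding seen as reduced polarization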)
Summary of the method: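 Fluorescence polarization assay: 50 nM Gαi1 with 10 nM FITC-labeled RGS12 GoLoco peptide in 10 mM Tris pH 7.5, 150 mM NaCl, 0.1 mM GDP, 0.05% NP40, 10 min at room temperature with compound.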

[13] = target: Muscarinic acetylcholine receptor M1 (Rattus norvegicus) (UniProt P08482); experiment: qHTS Assay for Antagonists of Acetylcholine Muscarinic M1 Receptor: Kinetic Measurement of Intracellular Calcium Response (AID 943; active = well fitted curve in the direction sought with a large enough effect; an effect the other way counts as inactive or inconclusive; also: nearly all actives have a fitted effect of over 75% in size)
Chain of Muscarinic acetylcholine receptor M1 (Rattus norvegicus) (P08482 whole entry, looked up): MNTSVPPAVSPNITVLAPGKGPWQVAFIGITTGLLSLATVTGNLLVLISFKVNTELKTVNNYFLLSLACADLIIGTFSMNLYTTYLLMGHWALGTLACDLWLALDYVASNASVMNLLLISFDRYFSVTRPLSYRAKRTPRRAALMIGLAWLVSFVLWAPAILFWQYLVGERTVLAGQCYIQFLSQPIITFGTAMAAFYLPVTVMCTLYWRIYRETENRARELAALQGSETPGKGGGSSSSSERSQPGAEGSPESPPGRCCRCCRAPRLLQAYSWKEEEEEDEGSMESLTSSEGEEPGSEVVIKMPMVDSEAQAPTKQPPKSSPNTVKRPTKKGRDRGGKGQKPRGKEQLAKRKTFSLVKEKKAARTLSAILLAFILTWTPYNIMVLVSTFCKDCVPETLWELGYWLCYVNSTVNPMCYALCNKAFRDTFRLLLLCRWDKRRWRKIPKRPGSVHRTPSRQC
Summary of the method: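 CHO cells expressing rat M1 receptor, Fluo-4 loaded, preincubated 10 min with compound, then stimulated with EC80 carbachol (100 nM final). Kinetic calcium fluorescence over 4 min; response taken as peak over basal signal.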

[14] = target: Muscarinic acetylcholine receptor M1 (Rattus norvegicus) (UniProt P08482); experiment: qHTS Assay for Antagonists of Acetylcholine Muscarinic M1 Receptor: Measurement of IP-One Response (AID 944; active = well fitted curve in the direction sought with a large enough effect; an effect the other way counts as inactive or inconclusive; also: nearly all actives have a fitted effect of over 75% in size)
Summary of the method: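 CHO cells stably expressing rat M1, pretreated 10 min with compound, then stimulated 30 min with carbachol at EC80 (200 nM) in LiCl-containing buffer pH 7.4; IP1 accumulation read by HTRF competition (665/620 nm).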

[15] = target: Pyruvate kinase (Leishmania mexicana) (UniProt Q27686); experiment: qHTS Validation Assay for Inhibitors of Leishmania Mexicana Pyruvate Kinase (AID 945; active = well fitted curve in the direction sought with a large enough effect; an effect the other way counts as inactive or inconclusive;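 also: 0% = DMSO only neutral control wells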)
Chain of Pyruvate kinase (Leishmania mexicana) (Q27686 2-499 E452W): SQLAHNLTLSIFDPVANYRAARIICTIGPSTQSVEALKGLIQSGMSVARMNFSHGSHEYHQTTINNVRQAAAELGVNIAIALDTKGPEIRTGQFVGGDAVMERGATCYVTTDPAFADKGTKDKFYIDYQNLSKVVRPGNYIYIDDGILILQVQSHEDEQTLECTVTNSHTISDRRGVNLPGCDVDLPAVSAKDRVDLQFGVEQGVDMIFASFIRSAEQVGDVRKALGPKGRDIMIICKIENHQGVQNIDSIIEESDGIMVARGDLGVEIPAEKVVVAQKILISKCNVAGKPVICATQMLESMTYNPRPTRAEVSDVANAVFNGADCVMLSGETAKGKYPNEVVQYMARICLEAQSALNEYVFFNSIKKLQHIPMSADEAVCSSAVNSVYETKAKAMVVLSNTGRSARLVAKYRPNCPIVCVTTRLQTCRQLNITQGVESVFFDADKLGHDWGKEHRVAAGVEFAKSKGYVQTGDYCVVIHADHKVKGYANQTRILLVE
Summary of the method: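 The enzyme is a highly purified E451W mutant of LmPYK used at 0.2 nM. It converts 0.5 mM PEP and 0.1 mM ADP over 1 h at room temperature; product ATP is quantified by luciferase luminescence relative to DMSO controls.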

[16] = target: Pyruvate kinase PKM (Homo sapiens) (UniProt P14618); experiment: qHTS Assay for Activators of Human Muscle Pyruvate Kinase (AID 954; active = well fitted curve in the direction sought with a large enough effect, not every such curve was filed as active;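 also: 0% = uninhibited enzyme and -100% = no enzyme or full thiadiazolimine inhibition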)
Chain of Pyruvate kinase PKM (Homo sapiens) (P14618 whole entry, looked up): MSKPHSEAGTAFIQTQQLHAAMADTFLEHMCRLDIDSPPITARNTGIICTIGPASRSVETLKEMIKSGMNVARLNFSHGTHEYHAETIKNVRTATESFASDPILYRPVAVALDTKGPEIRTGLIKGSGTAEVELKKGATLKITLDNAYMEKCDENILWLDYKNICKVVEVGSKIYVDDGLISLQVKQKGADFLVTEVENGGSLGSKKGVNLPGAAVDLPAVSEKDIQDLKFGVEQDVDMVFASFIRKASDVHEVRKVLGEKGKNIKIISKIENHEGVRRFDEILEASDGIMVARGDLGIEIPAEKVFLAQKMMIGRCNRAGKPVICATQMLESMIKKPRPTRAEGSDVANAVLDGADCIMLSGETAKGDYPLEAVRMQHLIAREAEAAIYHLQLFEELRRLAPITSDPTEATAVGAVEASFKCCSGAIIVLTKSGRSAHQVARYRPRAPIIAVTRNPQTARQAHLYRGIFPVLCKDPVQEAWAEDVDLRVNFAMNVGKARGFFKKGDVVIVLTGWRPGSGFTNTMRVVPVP
Summary of the method: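 Human PKM2 activity is measured as ATP generation, detected by luciferase-coupled luminescence. The enzyme (0.1 nM) acts on 0.5 mM PEP and 0.1 mM ADP for 1 h at ambient temperature; data are normalized to uninhibited and full-inhibition wells.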

[17] = target: Alpha-galactosidase A (Homo sapiens) (UniProt P06280); experiment: Counterscreen for Glucocerebrosidase Inhibitors: qHTS Assay for Human alpha-Galactosidase at pH 4.5 (AID 992; active = well fitted curve in the direction sought with a large enough effect; an effect the other way counts as inactive or inconclusive; also: 0% is about no effect)
Chain of Alpha-galactosidase A (Homo sapiens) (P06280 whole entry, looked up): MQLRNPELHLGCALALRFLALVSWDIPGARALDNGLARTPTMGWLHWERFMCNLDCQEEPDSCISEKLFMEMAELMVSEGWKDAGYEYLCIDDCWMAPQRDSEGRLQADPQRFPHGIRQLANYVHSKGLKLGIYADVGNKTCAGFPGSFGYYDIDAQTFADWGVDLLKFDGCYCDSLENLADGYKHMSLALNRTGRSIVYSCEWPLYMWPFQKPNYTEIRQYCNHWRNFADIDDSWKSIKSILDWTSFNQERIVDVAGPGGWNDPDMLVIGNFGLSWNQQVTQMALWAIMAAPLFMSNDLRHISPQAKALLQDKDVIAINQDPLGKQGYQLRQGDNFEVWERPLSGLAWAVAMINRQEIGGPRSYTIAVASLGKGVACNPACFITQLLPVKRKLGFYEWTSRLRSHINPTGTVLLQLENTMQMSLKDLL
Summary of the method: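 Quantitative HTS: compounds tested from 0.7 nM up to 77 uM against 2 nM enzyme with 80 uM 4-MU alpha-D-galactopyranoside. The 20 min room-temperature reaction is stopped with 1M NaOH/1M glycine, pH 10.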

[18] = target: alpha-glucosidase (Oryza sativa, rice) (UniProt Q653V4); experiment: Counterscreen for Glucocerebrosidase Inhibitors: qHTS Assay for Rice alpha-Glucosidase at pH 5.0 (AID 997; active = well fitted curve in the direction sought with a large enough effect; an effect the other way counts as inactive or inconclusive;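 also: 0% = full activity with enzyme and -100% = basal without enzyme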)
Summary of the method: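 Rice alpha-glucosidase (4 nM final) with 400 uM 4-methylumbelliferyl-alpha-D-glucopyranoside in citrate buffer pH 5.0, 20 min at room temperature, stopped at pH 10; fluorescence 365/440 nm, compounds 0.7 nM–77 uM, AC50 from Hill fits.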

[19] = qHTS Assay for Identification of Small Molecule Agonists for Thrombopoietin (TPO) Signaling Pathway (AID 917; active = well fitted curve in the direction sought with a large enough effect; an effect the other way counts as inactive or inconclusive; also: % is scaled to controls: 0 for no effect and ±100 for the full control effect)
Summary of the method: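 Murine Ba/F3 cells stably expressing human TPO receptor and a Glycoprotein IIb promoter–luciferase reporter were IL-3-starved overnight, then treated with compounds plus TPO (26 pM final, its EC50) for 24 hrs at 37 C; luminescence was read.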

Compound	activity change, negative = inhibition [1]	Potency [2]	activity change, negative = inhibition [3]	activity, negative = inhibition [4]	Potency [5]	Potency [6]	Potency [7]	Potency [8]	Potency [9]	Potency [10]	Potency [11]	outcome [12]	Potency [13]	Potency [14]	outcome [15]	outcome [16]	outcome [17]	Potency [18]	outcome [19]
COCCn1c(=O)c(-c2cc(F)cc(F)c2)nc2cnc(OC)nc21	-11.6%	3.98 µM (active)	-5.01%	-2.4%	> 9.22 µM	> 46 µM	inactive	inactive	inactive										
CCNc1ncc2nc(CCc3ccccc3)c(=O)n(C)c2n1	-11.6%	2.51 µM (active)	-7.02%	-0.83%	> 9.22 µM	> 46 µM	inactive			1.58 µM (active)	2.51 µM (active)								
C=C1CC[C@H](O)C/C1=C/C=C1\CCC[C@]2(C)[C@H]1CC[C@H]2[C@@H](C)CCCC(C)C	-6.4% [at 17.2 µM]	inactive	8.22% [at 17.2 µM]	-9.36% [at 17.2 µM]	> 20.6 µM	> 20.6 µM	inactive	inactive											
CCCC[C@]1(C2CCCC2)Cc2cc(OCC(=O)O)c(Cl)c(Cl)c2C1=O	-1.05% [at 38 µM]	inactive	-21.4% [at 38 µM]	-1.69% [at 38 µM]	> 46 µM	> 46 µM	inactive		inactive			inactive	inactive	inactive	inactive	inactive	inactive	inactive	
C[N@+]1(CCC(=O)c2ccccc2)CC[C@H]2CC[C@H](C2)C1	2.46%	inactive	3.4%	1.34%	> 46 µM	> 9.22 µM	inactive	inactive			inactive								
C[C@@H]1O[C@@H](n2cc(F)c(=O)[nH]c2=O)[C@H](O)[C@@H]1O	-3.92% [at 38 µM]	inactive	3.74% [at 38 µM]	21.9% [at 38 µM]	> 46 µM	> 46 µM	inactive	inactive						inactive	inactive	inactive	inactive	inactive	inactive
Cc1sc2ccccc2[n+]1CCC(=O)O	3.36%	inactive	16.6%	8%	> 46 µM	> 9.22 µM	inactive	inactive		inactive									
COc1cc([C@@H](O)CO)ccc1OS(=O)(=O)O	6.76% [at 38 µM]	inactive	4.87% [at 38 µM]	7.18% [at 38 µM]	> 46 µM	> 46 µM	inactive	inactive							inactive	inactive	inactive	inactive	inactive
O=C(O)/C=C\[C@H](O)c1ccc(Cl)cc1	1.29% [at 38 µM]	inactive	8.91% [at 38 µM]	-1.2% [at 38 µM]	> 46 µM	> 46 µM	inactive						inactive		inactive	inactive	inactive	inactive	inactive
O[C@@H](COc1ccc(Cl)cc1Cl)CN1CCCC1	7.86%	5.01 µM (active)	2.25%	4.26%	> 46 µM	> 9.22 µM	inactive	inactive		0.316 µM (active)									
